# Screening results from PubChem BioAssay.
# JMJD2A Tudor inh = JMJD2A Tudor domain (human) inhibition; Potency, µM (series often up to 114 µM), for inactives: at the highest dose activity change, negative = inhibition, actives largely listed as inhibitors; O75164; 390,000 compounds, 4.4% hits; AlphaScreen JMJD2A-Tudor / H3K4me3 peptide binding; note: % is set by controls: 0 for no effect and ±100 for the full control effect; nearly all actives have a fitted effect of over 50% in size
# HP1b binding inh = HP1-beta chromodomain-methylated histone interaction inhibition | P83916 | AlphaScreen HP1-beta / biotin-H3K9me3 peptide binding | Potency, µM (highest dose often 114 µM), for inactives: at the highest dose activity change, negative = inhibition, most hits filed as inhibitors | 390,000 compounds, 0.56% hits; note: nearly all actives have a fitted effect of over 70% in size
#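 HP1-beta protein (50 nM final) preincubated 30 min at room temperature with biotinylated H3(1-18)K9me3 peptide (50 nM) in PBS pH 7.4, 0.01% Tween-20, then compound added for 30 min. AlphaScreen streptavidin donor/nickel chelate acceptor beads (10 ug/mL final), 30 min dark, luminescence read.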
# G9a block = G9a (human) methyltransferase inhibition; 350,000 compounds, 8.8% hits; Potency, µM (doses to about 102 µM), without a hit: at the highest dose activity, negative = inhibition, hits mostly inhibitors; Q96KQ7; G9a H3K9 monomethylation, AlphaScreen, 2 h; note: % is set by controls: 0 for no effect and ±100 for the full control effect; nearly all actives have a fitted effect of over 75% in size
#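 G9a (20 nM) was preincubated 15 min with compound, then reacted 2 h at room temperature with 500 nM biotin-H3K9 peptide and 20 µM SAM. Monomethyl-H3K9 detected by AlphaScreen using anti-H3K9me1 antibody.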
# BAZ2B block = inhibitors of human BAZ2B bromodomain; Potency, µM (titrated, usually from 114 µM), for the others: at the highest dose activity change, negative = inhibition, actives largely listed as inhibitors; AlphaScreen BAZ2B-H3K14Ac peptide displacement; Q9UIF8; 360,000 compounds, 4.4% hits; AID 504333; note: % is set by controls: 0 for no effect and ±100 for the full control effect; nearly all actives have a fitted effect of over 60% in size
#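 AlphaScreen displacement of biotin-H3(5-23)K14Ac peptide (50 nM final) from BAZ2B (50 nM final) in PBS pH 7.4, 0.01% Tween-20; complex preformed 30 min RT, then compounds (top 110 uM) 30 min RT, beads 20 min dark.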
# Sfp PPTase inh = inhibitors of Bacillus subtilis Sfp phosphopantetheinyl transferase; 310,000 compounds, 3.5% hits; Biochemical Sfp PPTase activity, qHTS; Potency, µM, inactives show largest response in the series, negative = inhibition, usual class: inhibitors; AID 1490; Q9F4F7;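 note: the enzyme is Sfp with the accession as filed and its product quenches rhodamine fluorescence; 0% = enzyme reaction without inhibitor and -100% = no enzyme wells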
#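 Fluorescence-quenching assay with 15 nM Sfp, 5 uM rhodamine-CoA and 12.5 uM BHQ-2-labelled ybbR peptide in pH 7.6 Hepes/MgCl2 buffer. Enzyme was pre-incubated with compound for 15 min at room temperature. Rate was taken from the 30-min fluorescence change (525/598 nm).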
# Numbers without * were called inactive; i = inactive; ? = inconclusive; · = not tested or not shown; ! = not active in a repeat; [ ] = another dose, or the depositor's remark. Hits are enriched below; roughly 12% of the tested compounds scored in any of these assays. Calls come from the whole dose curve; as a rule, active = well fitted curve in the direction sought with a large enough effect; inconclusive = small, poorly fitted or top-dose-only effect, or another doubt; inactive = no such curve, though single readings can be large; an effect the other way counts as inactive or inconclusive. Potency is the fitted concentration of half-maximal effect.
SMILES,JMJD2A Tudor inh,HP1b binding inh,G9a block,BAZ2B block,Sfp PPTase inh
CC1(C)Oc2ccc3ccc(=O)oc3c2/C(=C/Nc2cccc(O)c2)C1=O,40µM*,?,45µM*,?,-6%
Cc1ccc(-c2csc(=Nc3ccccc3)n2CCCO)cc1,35µM*,?,16µM*,45µM*,·
COC(OC)c1ccc(C#N)c(SCc2ccc(C)cc2)n1,91%,108%,i,239%,-5%
COc1ccc(N(CC(=O)N2CCCCCC2)S(=O)(=O)c2ccccc2[N+](=O)[O-])c(OC)c1,-27%,-14%,-72%,-26%,11%
CCOc1ccc(C(=O)NCC(=O)NCC(c2ccc(OC)cc2)N2CCCC2)cc1 (centres undefined),-13%,13%,0%,0%,·
COc1cc(C(C)=O)ccc1OCC(=O)NCC1(N2CCCCC2)CCCCC1,-10%,27%,-1%[59 µM],-17%,20%
CN(C)S(=O)(=O)c1cccc(-c2csc(N/N=C/c3ccco3)n2)c1,?,?,-15%[12.7 µM],35µM*,14µM*
CN(C)/C(=N\S(=O)(=O)c1ccccc1)c1ccc(F)cc1,-14%,35%,·,15%,7%
Cc1occc1C(=O)NNC(=S)NC(=O)COc1ccc(Cl)cc1Cl,-20%,?,8.9µM*,-18%,9%
Cc1ccccc1C(=O)NCc1ccc2c(c1)CCN2C(=O)c1ccccc1,-17%,9%,21%[59 µM],-3%,·
CC(C)(C)C(=O)[C@H]1[C@H](c2ccccc2)[C@@]2(N=C(c3ccccc3)OC2=O)C2c3ccccc3C=NN21 (some centres undefined),?,-5%,79µM*,-3%[57.1 µM],3%
OCCC1CN(Cc2c(O)ccc3ccccc23)CCN1CCc1ccccc1 (centres undefined),?,-2%,2µM*,-29%,2%
CCOC(=O)c1cccc(NC(=O)CCS(=O)(=O)c2ccc3c(c2)CCN3C(=O)CC)c1,25µM*,36%,11µM*,·,·
O=C(NCCCN1CCOCC1)c1ccc2c(=O)n(Cc3ccccc3)c(=S)[nH]c2c1,-10%,39%,50µM*,-26%,5%
Cc1ccc(-c2nnnn2-c2ccccc2C(=O)O)cc1,-20%,20%,·,·,·
Brc1cccc(/C=N\n2cnnc2)c1,-14%,13%,5%[59 µM],-30%,13%
CCCCN(C(=O)c1cc2c(s1)CCC2)c1c(N)n(CCC)c(=O)[nH]c1=O,?,?,45µM*,?,·
O=C(C[C@H]1C/C=C\C[C@H](Cc2ccc(F)cc2)C(=O)O[C@@H](c2ccccc2)CNC1=O)N[C@H](CO)Cc1ccccc1,-20%,20%,·,·,·
COC(=O)c1c(-c2ccc(S(C)(=O)=O)cc2)sc2cc(OC)ccc12,?,43%,·,·,·
O=C1NC(=S)SC1=Cc1cccs1,-32%,?,·,·,·
COc1cc(C#Cc2c(-c3cncn3C)n(C)c3ccc(-c4ccc(OC)c(OC)c4)cc23)cc(OC)c1,45µM*,-9%,-4%[0.501 µM],?,·
Cn1c(CCNC(=O)c2cccs2)n[nH]c1=S,18µM*,2%,22µM*,3%,-25%
Cc1cccc(N(C)C(=O)CCS(=O)(=O)c2ccc3c(c2)n(C)c(=O)c(=O)n3C)c1,4%,43%,2%[59 µM],-2%,·
Cc1ccc(NNC(=O)c2cc(C)on2)c(C)c1,-7%,1%,11µM*,-14%,-12%
COC(=O)C1C(=O)C(C(=O)/C=C/c2ccco2)C(=O)CC1(C)C (centres undefined),·,·,·,·,56µM*
SMILES,JMJD2A Tudor inh,HP1b binding inh,G9a block,BAZ2B block,Sfp PPTase inh
O=C(O)c1ccc(NC(=S)NC(=O)c2ccc(-c3ccccc3)cc2)cc1,?,?,18µM*,?,?
CC(=O)Nc1ccc(NC(=O)CSc2nc(C)nc3sc(C)c(C)c23)cc1,-5%[11.4 µM],35%,?,-16%,-28%
CCCCCOC(=O)Cn1c(=O)oc2ccccc21,25%,53%,-12%[59 µM],15%,-12%
Cc1ccc2c(c1)Oc1ccc([N+](=O)[O-])cc1C(=O)N2,-16%,25%,9%,-2%,-7%
C/C(=N\NC(=O)C(N)=O)c1cccc([N+](=O)[O-])c1,?,33%,?,?,-20%
COc1ccccc1CCN=C(N)NS(=O)(=O)c1ccc(C)cc1,-12%,37%,-12%,-24%,19%
CC(C)C[C@H](NC(=O)NCc1ccccc1Cl)C(=O)O,-8%,35%,2%[59 µM],9%,17%
CN1CCN(CC(=O)n2c3c(c4ccccc42)CCCC3)CC1,56µM*,-9%,40µM*,?,-1%
CCOC1=NN(c2ccc(Cl)cc2)C(=O)/C1=C\N(C)C,-14%,29%,56µM*,-26%,21%
CCOC(=O)COc1ccc(C2NC(C(=O)O)CS2)cc1 (centres undefined),7.9µM*,?,?,56µM*,45µM*
COC(=O)CSc1nnc(-c2sc3ccccc3c2Cl)o1,10%,51%,13µM*,-15%,-12%
Cc1cc(N2CCCC2)nc2c(C)cccc12,49%,105%,22%[59 µM],37%,-6%
CNC(=S)N1CCN(c2nc(-c3ccc(Cl)cc3)cs2)CC1,-14%,-11%,12%,0%,6%
O=C(CCn1c(=O)c2ccccc2n(Cc2ccccc2)c1=O)NC1CCN(Cc2ccccc2)CC1,-11%,35%,·,?,26%
CCN(CC)c1ccc(NC(=O)C2CCN(S(=O)(=O)c3cnc[nH]3)CC2)c(C)c1,?,11%,11µM*,·,·
O=C(NC(=S)Nc1ccc(S(=O)(=O)N2CCCCC2)cc1)c1ccccc1,-24%,-6%,-1%[2.33 µM],-1%,4%
CS(=O)(=O)N(CCc1ccccc1)CC(=O)NCc1ccc(Cl)cc1,?,-7%,10%,3%,12%
Cc1cc(Cn2ccnc2)c(C)c([N+](=O)[O-])c1Cn1ccnc1,-9%,31%,11%,79µM*,9%
C[N+](C)(C)CCOC(=O)C1(c2ccccc2)CCCC1,-29%[11.4 µM],?,3.5µM*,1%,14%
O=C(NCc1ccccc1)c1cc(=O)nc2sc(-c3ccccc3)nn12,1%,33%,3%,11%,-12%
CC(C)(C)NC(=O)NC(=O)COC(=O)CCC1CCCC1,-1%,42%,16%[59 µM],12%,-4%
C=CCc1ccccc1OCC(O)CN1CCN(Cc2ccc3c(c2)OCO3)CC1 (centres undefined),-33%,10%,45µM*!,56µM*,7%
COc1ccc2c(c1OC)C(=O)OC2Nn1cncn1 (centres undefined),-8%,34%,-10%[12.7 µM],0%,12%
CC(C)(C)OC(=O)NCCCCCNC(=O)c1[nH]cnc1C(=O)Nc1cccc(Cl)c1,-20%,34%,-2%[0.501 µM],12%,·
